In PubChem BioAssay (NCATS):
Inconclusive results are not listed. The source made the active and inactive calls. Calls come from the whole dose curve; as a rule, active = well fitted inhibition curve with a large enough effect; inconclusive = small, poorly fitted or top-dose-only effect; inactive = flat fitted curve, though single readings scatter.
% is set by controls: 0 for no effect and ±100 for the full control effect.

Assay: P-glycoprotein substrates identified in KB-8-5-11 adenocarcinoma cell line, qHTS therapeutic library screen (AID 1346987); note: nearly all actives have a fitted effect of over 65% in size
Details: KB-8-5-11 (P-gp overexpressing) viability, CellTiter-Glo, 72 h; series mostly up to 44.5 µM; activity change, negative = cytotoxicity: at the top concentration
Outline: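 Compounds are pinned in dose-response onto KB-8-5-11 cells (500 cells/well, colchicine-free medium) and left 72 h at 37 degree C. CellTiter-Glo luminescence then yields AC50 values.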
For `C=C1CCC2(OC1)OC1CC3C4CC=C5CC(O)CC(O[C@@H]6OC[C@H](OC(=O)C(O)C(C)CC)[C@H](O)[C@H]6O[C@@H]6O[C@@H](C)[C@H](O)[C@@H](O)[C@H]6O)C5(C)C4CCC3(C)C1C2C` (stereo partly drawn), the outcome was “inactive [at 9.29 µM]”. For `CC1CC(=O)C2=C(O1)OC1(C)CCC3C(C)(C)C4OC4C(=O)C3(C)C1C2` (stereo not drawn), the “outcome” value was “inactive”. For `Cc1cccc(-c2nn3c(c2-c2ccnc4ccc(C(N)=O)cc24)CCC3)n1`, the “outcome” value was “inactive”. For `CC1(C)CC[C@]2(C(=O)O[C@@H]3O[C@H](CO)[C@@H](O)[C@H](O)[C@H]3O)CC[C@]3(C)C(=CCC4[C@@]5(C)CC[C@H](O[C@@H]6O[C@H](C(=O)O)[C@@H](O[C@@H]7O[C@H](CO)[C@@H](O)[C@H](O)[C@H]7O)[C@H](O)[C@H]6O)C(C)(C)C5CC[C@]43C)C2C1` (stereo partly drawn), the outcome was “inactive [at 9.29 µM]”. With `N#CN1CCC[C@@H](n2nc(-c3ccc(Oc4ccc(F)cc4F)cc3)c(C(N)=O)c2N)C1` the “activity change, negative = cytotoxicity” value was -0.392% (inactive). For `O=C(COCC(=O)N1CCN(C(c2ccccc2)c2ccccc2)CC1)Nc1ccc(Cl)cc1C(=O)O`, the “outcome” value was “inactive”. For `COc1c2c(c(C)c3c1C(=O)OC3)OC1(C)CC(O)C34OC(OC)(CCC3(C)C1C2)OC4(C)CO` (stereo not drawn), the “outcome” value was “inactive [at 17.3 µM]”. In the case of `CC(=O)N[C@H](Cc1c[nH]c2ccccc12)C(=O)OCc1cc(C(F)(F)F)cc(C(F)(F)F)c1`, the “activity change, negative = cytotoxicity” value is reported as 2.17% (inactive). For `CC(=O)/C=C/C1(O)C(C)CC(O[C@@H]2O[C@H](CO)[C@@H](O)[C@H](O)[C@H]2O)CC1(C)C` (stereo partly drawn), the “outcome” value was “inactive [at 17.3 µM]”. For `C=CC(C)(O)C1CC2C3(C)CCCC(C)(C)C3C(O)C(O)C2(C)O1` (stereo not drawn), the “activity change, negative = cytotoxicity” value was 5.02% (inactive). In the case of `C=Cc1cc2oc(-c3ccc(O)c(F)c3)nc2cc1O`, the “outcome” value is reported as “inactive”. With `COC(=O)c1ccc(OC)cc1O[C@@H]1O[C@H](CO[C@@H]2OC[C@@H](O)[C@H](O)[C@H]2O)[C@@H](O)[C@H](O)[C@H]1O` the “outcome” value was “inactive [at 17.3 µM]”. With `C[C@@H]1O[C@@H](O[C@H]2[C@H](O[C@H]3[C@H](O[C@H]4CC[C@@]5(C)C(CC[C@]6(C)C5CC=C5[C@@H]7CC(C)(C)CC(=O)[C@]7(C)CC[C@]56C)[C@@]4(C)CO)O[C@H](C(=O)O)[C@@H](O)[C@@H]3O)O[C@H](CO)[C@H](O)[C@@H]2O)[C@H](O)[C@H](O)[C@H]1O` (stereo partly drawn) the outcome was “inactive [at 9.29 µM]”. In the case of `C=C1CCc2occ(C)c2[C@H]2[C@H]1[C@@]13O[C@@]1(C[C@@H](C)[C@H]3OC(C)=O)[C@H]1O[C@@]21C`, the “activity change, negative = cytotoxicity” value is reported as 9.76% (inactive). With `COc1ccc2c(c1)N1C(=O)C[C@@]34C=CC[N@+]5([O-])CC[C@H]2[C@H](CC3)[C@@]145` the “outcome” value was “inactive”. With `Cc1c(-c2ccc3c(c2)OCO3)oc2ccc(C(O)C(C)O)cc12` (stereo not drawn) the “activity change, negative = cytotoxicity” value was 8.17% (inactive). For `C=C1C2(C)CC3C4(C)C=CC(=O)OC(C)(C)C4CCC3(C)C1(C(=O)OC)C(=O)C(C)(O)C2=O` (stereo not drawn), the “outcome” value was “inactive [at 17.3 µM]”. With `C=C1CC23CC(=O)C4C(CO)(CO)CCCC4(C)C2CCC1C3` (stereo not drawn) the “activity change, negative = cytotoxicity” value was -3.05% (inactive).
